Assay results reported in PMC7862700, “An all-to-all approach to the identification of sequence-specific readers for epigenetic DNA modifications on cytosine”.

Key:
Assay in all cases: DAPPL (digital affinity profiling via proximity ligation, sequencing); 10 mM Tris-HCl pH 7.5, 50 mM NaCl, 1 mM DTT, 4% glycerol, room temperature, 30 min; GST-TFs on glutathione beads, 16-mer random dsDNA library, 0.1% formaldehyde crosslink after washing; high values mean tight binding
Conditions in all cases: protein: recombinant; tags: N-terminal GST; dsDNA, one strand shown
FLI1 = target: T1, FLI1 (Homo sapiens, UniProt Q01543 1-452)
T1 sequence: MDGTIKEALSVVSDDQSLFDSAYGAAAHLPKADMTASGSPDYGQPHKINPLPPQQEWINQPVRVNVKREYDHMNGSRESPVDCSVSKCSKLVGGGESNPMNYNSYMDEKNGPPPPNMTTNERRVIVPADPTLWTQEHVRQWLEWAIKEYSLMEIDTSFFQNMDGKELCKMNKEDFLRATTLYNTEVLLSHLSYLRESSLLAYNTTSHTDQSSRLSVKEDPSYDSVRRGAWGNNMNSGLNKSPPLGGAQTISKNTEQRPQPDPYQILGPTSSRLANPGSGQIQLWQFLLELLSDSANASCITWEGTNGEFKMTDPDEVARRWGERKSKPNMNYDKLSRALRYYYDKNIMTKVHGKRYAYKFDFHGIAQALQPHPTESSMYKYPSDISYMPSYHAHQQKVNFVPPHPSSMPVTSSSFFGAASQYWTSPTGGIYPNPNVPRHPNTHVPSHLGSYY
Outline: (§1)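 GST fusions of human transcription factors were expressed in yeast and captured with glutathione beads. Once given DNA barcodes and pooled alongside a tag-only sample, they were incubated for 30 min at room temperature with 200 nmole of a random double-stranded 16-mer DNA library in Tris/NaCl/DTT/glycerol buffer, then washed, crosslinked (0.1% formaldehyde), proximity-ligated, PCR-amplified and sequenced on an Illumina NextSeq500. The binding signal of each hexamer is its read frequency for a factor divided by its frequency for the tag-only sample.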

ELK1 = target: T2, ELK1 (Homo sapiens, UniProt P19419 1-428)
T2 sequence: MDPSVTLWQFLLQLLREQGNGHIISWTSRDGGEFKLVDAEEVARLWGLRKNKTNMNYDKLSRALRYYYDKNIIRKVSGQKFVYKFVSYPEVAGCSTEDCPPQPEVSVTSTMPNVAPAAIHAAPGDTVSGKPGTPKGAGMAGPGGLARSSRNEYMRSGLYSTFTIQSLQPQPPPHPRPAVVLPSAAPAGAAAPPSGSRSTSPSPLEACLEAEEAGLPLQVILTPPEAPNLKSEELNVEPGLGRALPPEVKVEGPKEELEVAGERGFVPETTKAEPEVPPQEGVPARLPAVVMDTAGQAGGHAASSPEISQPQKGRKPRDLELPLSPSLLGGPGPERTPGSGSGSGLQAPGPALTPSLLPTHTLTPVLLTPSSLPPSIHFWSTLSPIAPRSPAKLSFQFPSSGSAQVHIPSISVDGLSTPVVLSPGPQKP
Outline: as §1

ERG = target: T3, ERG (Homo sapiens, UniProt P11308 1-479)
T3 sequence: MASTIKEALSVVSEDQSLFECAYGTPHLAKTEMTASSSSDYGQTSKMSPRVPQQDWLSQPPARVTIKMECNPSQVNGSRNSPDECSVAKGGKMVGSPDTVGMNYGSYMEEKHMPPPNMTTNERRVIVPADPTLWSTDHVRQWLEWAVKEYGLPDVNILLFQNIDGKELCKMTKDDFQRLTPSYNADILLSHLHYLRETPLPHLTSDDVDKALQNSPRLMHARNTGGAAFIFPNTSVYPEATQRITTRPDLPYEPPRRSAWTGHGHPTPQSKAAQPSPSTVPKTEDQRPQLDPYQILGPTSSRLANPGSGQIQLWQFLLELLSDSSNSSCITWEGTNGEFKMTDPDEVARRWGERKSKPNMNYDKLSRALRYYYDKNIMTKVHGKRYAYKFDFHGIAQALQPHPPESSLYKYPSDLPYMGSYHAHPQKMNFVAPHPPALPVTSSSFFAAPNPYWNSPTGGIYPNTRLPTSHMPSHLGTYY
Outline: as §1

ELF1 = ELF1 (Homo sapiens, UniProt P32519 1-619)
Outline: as §1

EHF = target: T4, EHF (Homo sapiens, UniProt Q9NZC4 1-300)
T4 sequence: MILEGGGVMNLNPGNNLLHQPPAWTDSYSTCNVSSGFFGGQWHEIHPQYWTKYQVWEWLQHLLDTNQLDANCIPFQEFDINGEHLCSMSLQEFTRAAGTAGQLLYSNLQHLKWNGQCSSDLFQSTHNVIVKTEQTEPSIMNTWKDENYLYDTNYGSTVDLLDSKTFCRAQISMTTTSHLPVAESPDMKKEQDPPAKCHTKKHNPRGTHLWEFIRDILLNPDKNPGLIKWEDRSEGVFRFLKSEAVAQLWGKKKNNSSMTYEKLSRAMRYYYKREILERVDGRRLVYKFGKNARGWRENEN
Outline: as §1

SPIB = SPIB (Homo sapiens, UniProt Q01892 1-262)
Outline: as §1

ELK3 = target: T5, ELK3 (Homo sapiens, UniProt P41970 1-407)
T5 sequence: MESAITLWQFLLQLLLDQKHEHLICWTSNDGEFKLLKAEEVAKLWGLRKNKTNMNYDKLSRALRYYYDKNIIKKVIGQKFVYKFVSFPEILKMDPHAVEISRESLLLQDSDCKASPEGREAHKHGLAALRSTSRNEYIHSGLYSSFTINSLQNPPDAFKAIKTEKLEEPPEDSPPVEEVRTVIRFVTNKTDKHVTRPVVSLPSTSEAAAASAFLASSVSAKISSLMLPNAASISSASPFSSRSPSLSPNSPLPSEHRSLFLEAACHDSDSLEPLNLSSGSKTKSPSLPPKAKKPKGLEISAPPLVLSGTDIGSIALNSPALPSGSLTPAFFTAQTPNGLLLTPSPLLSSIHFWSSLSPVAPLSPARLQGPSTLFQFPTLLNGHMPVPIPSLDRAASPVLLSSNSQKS
Outline: as §1

FEV = target: T6, FEV (Homo sapiens, UniProt Q99581 1-238)
T6 sequence: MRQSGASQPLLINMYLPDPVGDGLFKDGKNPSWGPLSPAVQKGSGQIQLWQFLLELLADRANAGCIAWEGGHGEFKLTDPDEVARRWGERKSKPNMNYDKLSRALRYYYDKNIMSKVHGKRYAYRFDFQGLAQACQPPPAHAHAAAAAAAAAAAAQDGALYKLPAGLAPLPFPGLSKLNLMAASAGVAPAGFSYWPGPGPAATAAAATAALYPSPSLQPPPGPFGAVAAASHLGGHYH
Outline: as §1

ETV5 = ETV5 (Homo sapiens, UniProt P41161 1-510)
Outline: as §1

SPIC = target: T7, SPIC (Homo sapiens, UniProt Q8N5J4 1-248)
T7 sequence: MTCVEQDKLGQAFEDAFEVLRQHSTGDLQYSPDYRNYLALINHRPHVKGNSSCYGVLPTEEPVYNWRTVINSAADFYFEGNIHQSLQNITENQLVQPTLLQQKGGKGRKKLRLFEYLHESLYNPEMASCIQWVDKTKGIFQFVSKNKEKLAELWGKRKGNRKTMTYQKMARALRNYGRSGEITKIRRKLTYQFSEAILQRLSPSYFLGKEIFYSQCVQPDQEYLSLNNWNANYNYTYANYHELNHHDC
Outline: as §1

ELF4 = ELF4 (Homo sapiens, UniProt Q99607 1-663)
Outline: as §1

ETV1 = ETV1 (Homo sapiens, UniProt P50549 1-477)
Outline: as §1

ETS2 = target: T8, ETS2 (Homo sapiens, UniProt P15036 1-469)
T8 sequence: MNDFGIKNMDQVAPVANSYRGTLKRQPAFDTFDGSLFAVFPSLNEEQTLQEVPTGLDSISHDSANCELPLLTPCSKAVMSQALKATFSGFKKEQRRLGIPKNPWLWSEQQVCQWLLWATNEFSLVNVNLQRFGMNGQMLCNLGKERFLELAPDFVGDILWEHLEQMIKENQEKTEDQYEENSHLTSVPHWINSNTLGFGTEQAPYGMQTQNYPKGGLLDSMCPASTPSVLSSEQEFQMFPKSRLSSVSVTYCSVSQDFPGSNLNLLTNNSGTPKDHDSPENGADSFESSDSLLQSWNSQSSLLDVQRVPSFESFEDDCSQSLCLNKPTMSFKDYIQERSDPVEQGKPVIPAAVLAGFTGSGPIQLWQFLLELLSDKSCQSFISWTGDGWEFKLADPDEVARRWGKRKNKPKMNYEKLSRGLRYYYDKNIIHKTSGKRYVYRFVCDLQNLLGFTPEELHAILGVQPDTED
Outline: as §1

ELF5 = target: T9, ELF5 (Homo sapiens, UniProt Q9UKW6-2 1-255)
T9 sequence: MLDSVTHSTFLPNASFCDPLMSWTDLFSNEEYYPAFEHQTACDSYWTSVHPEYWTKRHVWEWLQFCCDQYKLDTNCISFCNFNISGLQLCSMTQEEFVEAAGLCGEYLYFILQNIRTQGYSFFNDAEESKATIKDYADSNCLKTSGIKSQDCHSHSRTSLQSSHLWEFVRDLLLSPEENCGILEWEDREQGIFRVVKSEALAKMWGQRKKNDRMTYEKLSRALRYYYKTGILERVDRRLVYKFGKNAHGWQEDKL
Outline: as §1

ETV3 = target: T10, ETV3 (Homo sapiens, UniProt P41162-2 1-143)
T10 sequence: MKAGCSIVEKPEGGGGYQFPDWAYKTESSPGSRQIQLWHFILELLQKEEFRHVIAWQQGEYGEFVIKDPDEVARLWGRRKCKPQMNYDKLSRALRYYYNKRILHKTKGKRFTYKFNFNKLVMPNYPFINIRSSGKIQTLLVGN
Outline: as §1

ETV6 = ETV6 (Homo sapiens, UniProt P41212 1-452)
Outline: as §1

GABPA = target: T11, GABPA (Homo sapiens, UniProt Q06546 1-454)
T11 sequence: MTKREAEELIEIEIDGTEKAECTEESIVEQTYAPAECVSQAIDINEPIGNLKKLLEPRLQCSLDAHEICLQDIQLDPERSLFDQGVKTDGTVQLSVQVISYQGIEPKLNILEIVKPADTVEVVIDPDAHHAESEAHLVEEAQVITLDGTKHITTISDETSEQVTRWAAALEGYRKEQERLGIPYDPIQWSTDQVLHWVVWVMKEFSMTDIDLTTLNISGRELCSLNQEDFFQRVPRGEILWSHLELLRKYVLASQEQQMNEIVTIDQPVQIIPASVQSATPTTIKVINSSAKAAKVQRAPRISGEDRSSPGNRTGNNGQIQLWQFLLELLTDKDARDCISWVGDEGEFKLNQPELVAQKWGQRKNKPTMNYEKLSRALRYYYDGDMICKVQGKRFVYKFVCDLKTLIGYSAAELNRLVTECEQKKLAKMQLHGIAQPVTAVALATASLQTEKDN
Outline: as §1

SPI1 = SPI1 (Homo sapiens, UniProt P17947 1-270)
Outline: as §1

ERF = target: T12, ERF (Homo sapiens, UniProt P50548 1-548)
T12 sequence: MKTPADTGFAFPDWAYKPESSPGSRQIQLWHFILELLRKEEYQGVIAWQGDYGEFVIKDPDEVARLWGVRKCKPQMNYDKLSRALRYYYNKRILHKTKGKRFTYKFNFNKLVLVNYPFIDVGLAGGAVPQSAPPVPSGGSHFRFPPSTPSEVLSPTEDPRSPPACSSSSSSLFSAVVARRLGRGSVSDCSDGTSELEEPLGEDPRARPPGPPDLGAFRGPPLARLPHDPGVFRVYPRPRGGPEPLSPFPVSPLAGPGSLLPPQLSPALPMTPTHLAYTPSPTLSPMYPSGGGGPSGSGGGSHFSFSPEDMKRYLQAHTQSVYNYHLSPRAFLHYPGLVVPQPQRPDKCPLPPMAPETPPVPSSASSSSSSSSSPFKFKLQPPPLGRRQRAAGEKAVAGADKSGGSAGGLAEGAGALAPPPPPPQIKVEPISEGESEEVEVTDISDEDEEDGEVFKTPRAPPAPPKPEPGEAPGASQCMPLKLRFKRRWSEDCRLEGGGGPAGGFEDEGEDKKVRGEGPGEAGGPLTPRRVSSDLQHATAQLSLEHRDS
Outline: as §1

Chain of ETV5 (P41161 whole entry): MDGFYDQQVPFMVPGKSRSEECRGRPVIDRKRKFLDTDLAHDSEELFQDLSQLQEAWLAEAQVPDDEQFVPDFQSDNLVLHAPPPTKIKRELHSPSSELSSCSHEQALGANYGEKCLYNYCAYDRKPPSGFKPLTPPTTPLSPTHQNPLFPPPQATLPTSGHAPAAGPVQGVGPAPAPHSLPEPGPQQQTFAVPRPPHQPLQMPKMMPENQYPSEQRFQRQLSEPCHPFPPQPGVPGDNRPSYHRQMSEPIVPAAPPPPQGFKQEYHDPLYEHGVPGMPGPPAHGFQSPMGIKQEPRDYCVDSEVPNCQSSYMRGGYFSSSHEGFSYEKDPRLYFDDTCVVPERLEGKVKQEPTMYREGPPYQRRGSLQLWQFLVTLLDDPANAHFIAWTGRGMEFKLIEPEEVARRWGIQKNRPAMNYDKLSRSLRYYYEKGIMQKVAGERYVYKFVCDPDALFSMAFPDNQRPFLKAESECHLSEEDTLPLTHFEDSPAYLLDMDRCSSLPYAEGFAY
Chain of ELF4 (Q99607 whole entry): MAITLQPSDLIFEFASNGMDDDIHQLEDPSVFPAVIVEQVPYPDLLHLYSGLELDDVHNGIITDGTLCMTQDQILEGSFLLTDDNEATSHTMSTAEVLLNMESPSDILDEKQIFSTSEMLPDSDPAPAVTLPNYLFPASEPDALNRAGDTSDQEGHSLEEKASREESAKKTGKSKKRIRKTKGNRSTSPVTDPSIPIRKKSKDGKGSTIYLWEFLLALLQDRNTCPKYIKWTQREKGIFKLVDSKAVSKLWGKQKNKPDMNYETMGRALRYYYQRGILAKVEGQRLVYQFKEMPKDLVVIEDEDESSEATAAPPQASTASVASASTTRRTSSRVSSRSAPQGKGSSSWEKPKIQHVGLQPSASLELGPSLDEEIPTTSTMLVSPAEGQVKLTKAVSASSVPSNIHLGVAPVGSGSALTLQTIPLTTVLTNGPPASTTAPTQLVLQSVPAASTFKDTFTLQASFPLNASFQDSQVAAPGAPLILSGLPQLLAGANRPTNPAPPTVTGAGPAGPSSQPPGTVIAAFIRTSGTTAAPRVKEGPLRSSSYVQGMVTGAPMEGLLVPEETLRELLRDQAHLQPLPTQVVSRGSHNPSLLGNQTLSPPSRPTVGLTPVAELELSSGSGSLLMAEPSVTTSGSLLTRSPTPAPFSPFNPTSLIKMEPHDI
Chain of ETV6 (P41212 whole entry): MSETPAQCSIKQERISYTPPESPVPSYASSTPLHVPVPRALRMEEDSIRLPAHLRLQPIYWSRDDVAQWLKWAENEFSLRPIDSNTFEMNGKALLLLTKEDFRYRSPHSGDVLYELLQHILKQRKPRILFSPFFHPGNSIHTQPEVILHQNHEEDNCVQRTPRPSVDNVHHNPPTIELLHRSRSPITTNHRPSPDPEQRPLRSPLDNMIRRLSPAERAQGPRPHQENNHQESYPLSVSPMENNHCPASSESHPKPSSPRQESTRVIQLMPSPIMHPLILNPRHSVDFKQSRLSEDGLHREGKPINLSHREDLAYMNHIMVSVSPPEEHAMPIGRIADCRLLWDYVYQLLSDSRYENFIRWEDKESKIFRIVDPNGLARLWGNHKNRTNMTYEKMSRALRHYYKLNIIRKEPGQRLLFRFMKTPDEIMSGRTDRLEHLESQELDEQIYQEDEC
Chain of ELF1 (P32519 whole entry): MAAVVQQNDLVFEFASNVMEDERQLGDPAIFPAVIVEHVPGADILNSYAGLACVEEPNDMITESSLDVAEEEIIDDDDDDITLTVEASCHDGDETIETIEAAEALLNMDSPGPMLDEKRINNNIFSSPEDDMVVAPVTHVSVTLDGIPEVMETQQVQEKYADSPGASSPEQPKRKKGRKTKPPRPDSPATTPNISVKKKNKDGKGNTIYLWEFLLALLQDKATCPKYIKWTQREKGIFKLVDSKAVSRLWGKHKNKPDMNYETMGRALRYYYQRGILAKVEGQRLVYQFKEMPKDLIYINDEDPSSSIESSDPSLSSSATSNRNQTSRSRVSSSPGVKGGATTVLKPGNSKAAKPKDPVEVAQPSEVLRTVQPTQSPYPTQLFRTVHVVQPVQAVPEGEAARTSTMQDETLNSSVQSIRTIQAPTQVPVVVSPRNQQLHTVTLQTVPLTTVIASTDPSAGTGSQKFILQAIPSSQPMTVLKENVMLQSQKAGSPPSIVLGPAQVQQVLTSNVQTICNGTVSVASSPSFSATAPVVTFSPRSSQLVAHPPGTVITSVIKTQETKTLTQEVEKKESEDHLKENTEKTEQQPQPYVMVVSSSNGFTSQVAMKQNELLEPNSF
Chain of SPIB (Q01892 whole entry): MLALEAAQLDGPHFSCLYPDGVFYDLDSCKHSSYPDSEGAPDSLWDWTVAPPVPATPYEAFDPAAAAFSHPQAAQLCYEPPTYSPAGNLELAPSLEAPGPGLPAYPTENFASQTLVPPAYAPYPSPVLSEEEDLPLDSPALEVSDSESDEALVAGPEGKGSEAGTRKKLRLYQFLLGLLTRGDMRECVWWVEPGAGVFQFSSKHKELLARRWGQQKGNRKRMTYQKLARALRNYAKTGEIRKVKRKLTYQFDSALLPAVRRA
Chain of ETV1 (P50549 whole entry): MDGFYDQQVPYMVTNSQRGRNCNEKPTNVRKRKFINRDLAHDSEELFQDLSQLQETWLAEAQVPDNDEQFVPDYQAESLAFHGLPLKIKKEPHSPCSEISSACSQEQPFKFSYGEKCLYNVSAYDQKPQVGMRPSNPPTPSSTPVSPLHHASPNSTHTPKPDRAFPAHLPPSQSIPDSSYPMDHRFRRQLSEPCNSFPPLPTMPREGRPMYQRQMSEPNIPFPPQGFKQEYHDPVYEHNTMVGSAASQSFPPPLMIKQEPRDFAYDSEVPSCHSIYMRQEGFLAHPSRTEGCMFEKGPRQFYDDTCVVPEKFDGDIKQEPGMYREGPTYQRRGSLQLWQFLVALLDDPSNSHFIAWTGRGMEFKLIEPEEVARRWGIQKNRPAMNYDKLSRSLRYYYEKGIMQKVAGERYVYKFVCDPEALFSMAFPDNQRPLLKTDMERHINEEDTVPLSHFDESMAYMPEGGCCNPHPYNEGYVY

Row | Sequence | binding signal (FLI1) | binding signal (ELK1) | binding signal (ERG) | binding signal (ELF1) | binding signal (EHF) | binding signal (SPIB) | binding signal (ELK3) | binding signal (FEV) | binding signal (ETV5) | binding signal (SPIC) | binding signal (ELF4) | binding signal (ETV1) | binding signal (ETS2) | binding signal (ELF5) | binding signal (ETV3) | binding signal (ETV6) | binding signal (GABPA) | binding signal (SPI1) | binding signal (ERF)
1 | TGCCGG | 1.11 fold enrichment (6-mer frequency, TF over GST control) | 1.09 fold enrichment (6-mer frequency, TF over GST control) | 1.13 fold enrichment (6-mer frequency, TF over GST control) | 1.02 fold enrichment (6-mer frequency, TF over GST control) | 1.03 fold enrichment (6-mer frequency, TF over GST control) | 1.02 fold enrichment (6-mer frequency, TF over GST control) | 1.02 fold enrichment (6-mer frequency, TF over GST control) | 1.26 fold enrichment (6-mer frequency, TF over GST control) | 1.04 fold enrichment (6-mer frequency, TF over GST control) | 1.09 fold enrichment (6-mer frequency, TF over GST control) | 1.04 fold enrichment (6-mer frequency, TF over GST control) | 1.11 fold enrichment (6-mer frequency, TF over GST control) | 1 fold enrichment (6-mer frequency, TF over GST control) | 1.09 fold enrichment (6-mer frequency, TF over GST control) | 1.21 fold enrichment (6-mer frequency, TF over GST control) | 1.13 fold enrichment (6-mer frequency, TF over GST control) |  |  | 
2 | ATAGCG | 1.08 fold enrichment (6-mer frequency, TF over GST control) | 1.03 fold enrichment (6-mer frequency, TF over GST control) |  |  | 1.05 fold enrichment (6-mer frequency, TF over GST control) |  | 1.05 fold enrichment (6-mer frequency, TF over GST control) |  | 1.04 fold enrichment (6-mer frequency, TF over GST control) | 1.03 fold enrichment (6-mer frequency, TF over GST control) |  |  | 1 fold enrichment (6-mer frequency, TF over GST control) |  |  |  | 1.01 fold enrichment (6-mer frequency, TF over GST control) | 1.07 fold enrichment (6-mer frequency, TF over GST control) | 1.1 fold enrichment (6-mer frequency, TF over GST control)
3 | ACATAG | 1.12 fold enrichment (6-mer frequency, TF over GST control) |  |  | 1.07 fold enrichment (6-mer frequency, TF over GST control) | 1.07 fold enrichment (6-mer frequency, TF over GST control) | 1.01 fold enrichment (6-mer frequency, TF over GST control) | 1.07 fold enrichment (6-mer frequency, TF over GST control) |  | 1.08 fold enrichment (6-mer frequency, TF over GST control) | 1.02 fold enrichment (6-mer frequency, TF over GST control) | 1.04 fold enrichment (6-mer frequency, TF over GST control) |  | 1.05 fold enrichment (6-mer frequency, TF over GST control) | 1.02 fold enrichment (6-mer frequency, TF over GST control) |  | 1.07 fold enrichment (6-mer frequency, TF over GST control) | 1.03 fold enrichment (6-mer frequency, TF over GST control) |  | 1.11 fold enrichment (6-mer frequency, TF over GST control)
